Measurements published in ChEMBL document CHEMBL4888484, “Replenishing the malaria drug discovery pipeline: Screening and hit evaluation of the MMV Hit Generation Library 1 (HGL1) against asexual blood stage Plasmodium falciparum ,using a nano luciferase reporter read-out” (2022).
Among all 4,800 compounds or so, about 420 (8.8%) showed an effect of 50% or more. The list comes from a sample in which strong results are over-represented; it also holds similar structures and randomly drawn compounds.

The molecules below were run on Plasmodium falciparum (assay: Confirmatory screen in NF54 nanoGlo assay, in single point, at 2uM, 72h). Conditions: timepoint 72 hour.
Assay type: functional, Erythrocyte
`O=C(Cn1cccn1)N1CC(c2nc(-c3ncccn3)no2)C1` was tested, and the “% Inhibition” value was 5%. `COc1ccc([C@H]2[C@H](C(=O)NC3CCCCCC3)CCC(=O)N2C)cc1` was tested, and the “% Inhibition” value was -8%. For `Cn1ccc(NC(=O)C(=O)N2CC[C@H](c3ccco3)C2)n1`, the “% Inhibition” value was -1%. `Cc1nc(N2CCC(C)CC2)ncc1-c1cc(=O)[nH]c(Nc2ccccc2)n1` was tested, and the “% Inhibition” value was -16%. With `O=C(O)CC1(NC(=O)c2cc(Oc3ccccc3)ccn2)CCC1` the “% Inhibition” value was -7%. `CCCn1c(C)nnc1COC(=O)c1ncoc1C` was tested, and the “% Inhibition” value was -5%. `Cc1nc(-c2ccc(N3CCC(NCCCn4ccnc4)CC3)cc2)cs1` was tested, and the “% Inhibition” value was 12%. For `COc1ccc(C(=O)C[n+]2cc(-c3ccc(OC)cc3)n3c2CCCC3)cc1`, the “% Inhibition” value was 60%. In the case of `COc1cc(NC(=O)c2cc(-c3cccc4ccccc34)[nH]n2)cc(OC)c1OC`, the “% Inhibition” value is reported as 10%. With `Cc1cn([C@H]2C[C@@H](OC(=O)c3ccccc3)[C@@H](CO)O2)c(=O)[nH]c1=O` the “% Inhibition” value was -6%. `COc1c(Cl)cc(Cl)cc1CNC(C)C` was tested, and the “% Inhibition” value was 4%. `Cc1cnc(CNC(=O)Nc2nnc3ccccn23)s1` was tested, and the “% Inhibition” value was -13%. For `CCc1cc(=O)[nH]c(-n2nc(C3CC3)cc2NC(=O)C2CCCCC2)n1`, the “% Inhibition” value was 88%. `Cc1cccc(Oc2nc3ccccc3n3c(=O)n(CC(=O)NCc4ccc(Cl)cc4)nc23)c1C` was tested, and the “% Inhibition” value was -10%. `Cc1nn(Cc2ccccc2)c2c1C(c1cccc(Cl)c1Cl)c1c(C)nn(Cc3ccccc3)c1O2` was tested, and the “% Inhibition” value was 9%. `CN(Cc1nnc[nH]1)C(=O)C1(C)CCC1` was tested, and the “% Inhibition” value was -11%. In the case of `COc1cccc(CNCc2ccc3c(c2)OCO3)c1OCc1ccc(Cl)cc1Cl`, the “% Inhibition” value is reported as -3%. `O=C(N[C@H]1CCCc2occc21)c1ccco1` was tested, and the “% Inhibition” value was 0%. `NS(=O)(=O)Cc1ccc(CNc2ccc3ccc(F)cc3n2)cc1` was tested, and the “% Inhibition” value was 3%. For `COc1ccc2c(c1)CN(c1nnc(C3CC3)o1)CC2`, the “% Inhibition” value was 7%. With `CC[C@H]1Cn2c(C(=O)N3CCN(C(=O)c4ccco4)CC3)cc3c(Cl)ccc(c32)O1` the “% Inhibition” value was -17%. `Cc1ccc(S(=O)(=O)Nc2ccc(Oc3ccc(NS(=O)(=O)c4ccc(C)cc4)cc3)cc2)cc1` was tested, and the “% Inhibition” value was 3%. In the case of `Cc1cc(C(=O)NCc2ccncc2)no1`, the “% Inhibition” value is reported as -11%. `Cc1ccc(NC(=O)Cn2cnc3nc(N(C)Cc4ccccc4)sc3c2=O)c(Br)c1` was tested, and the “% Inhibition” value was -14%. For `COc1ccc(NC(=O)[C@@H](C)C2CCOCC2)cc1`, the “% Inhibition” value was -6%. `CCn1cc(Cl)c(C(=O)N2N=C3/C(=C/c4ccc(C)cc4)CCCC3C2c2ccc(C)cc2)n1` (stereo unspecified) was tested, and the “% Inhibition” value was 7%. With `COC(=O)c1ncn(CNC2(c3ccc(Cl)cc3)CCCC2)n1` the “% Inhibition” value was 6%. `Cc1ccc(-c2c[n+](-c3ccc(OC(F)F)cc3)c3n2CCCCC3)cc1` was tested, and the “% Inhibition” value was 67%. With `O=S(=O)(c1ccc(Cl)cc1)N1CCN(C2CCCC2)CC1` the “% Inhibition” value was 2%. For `COc1ccc(-n2nc(C)c3c2NC(=O)C[C@@H]3c2ccc3c(c2)OCO3)cc1`, the “% Inhibition” value was -5%. With `O=C(Cc1ccc(F)cc1F)N1CCc2[nH]nc(C(=O)N3CCN(c4ccccc4)CC3)c2C1` the “% Inhibition” value was 3%. With `c1ccc(-c2c[nH]c([C@H]3CCCN(c4ncnc5[nH]ncc45)C3)n2)cc1` the “% Inhibition” value was -4%. For `Cc1nn(C)cc1[C@@H]1CC(=O)Nc2c1cnn2C(C)(C)C`, the “% Inhibition” value was -14%. With `O=C(c1cc(F)c[nH]1)N1CCN(C(=O)c2cc(F)c[nH]2)[C@@H]2CCCC[C@H]21` the “% Inhibition” value was 13%. With `O=C(Oc1cccc2cccnc12)c1ccc(-c2ccccc2)cc1` the “% Inhibition” value was 2%. In the case of `Cc1csc(NC(=O)NCCc2cc(F)cc3c2OCOC3)n1`, the “% Inhibition” value is reported as -14%. For `O=C(c1ccc(O)cc1)C1CCN(C[C@H](O)C(F)(F)F)CC1`, the “% Inhibition” value was 5%. `Cc1ccccc1Cn1cnc2c1c(=O)n(C1CCCCC1)c(=O)n2-c1ccccc1Cl` was tested, and the “% Inhibition” value was 78%. In the case of `CC1(C)C2CCC13CS(=O)(=O)N=C3C2` (stereo unspecified), the “% Inhibition” value is reported as 3%. For `Cc1cc(NC(=O)C(=O)NC2CC(C)CC(C)(C)C2)n(-c2nc3c(c(=O)[nH]2)CCC3)n1` (stereo unspecified), the “% Inhibition” value was 90%. In the case of `Cc1ccc(NC(=O)Nc2cccc(-c3ccc(N4CCN(C)CC4)nn3)c2)cc1C`, the “% Inhibition” value is reported as 10%. In the case of `Cc1ncsc1C(=O)N1CCC2(CCCCC2)C1`, the “% Inhibition” value is reported as -14%. With `C[C@@]12CCCCN1CCCc1c2[nH]c2ccccc12` the “% Inhibition” value was -15%. In the case of `CN1CCN([C@H]2CCN(c3ccnc4ccc(Cl)cc34)C[C@H]2CCCO)CC1`, the “% Inhibition” value is reported as 26%. In the case of `CCN1C(=O)C(=O)N(CN2CCc3ccccc3C2)C1=O`, the “% Inhibition” value is reported as -4%. With `Cc1noc(C)c1CN1C[C@@H]2Oc3cc(F)ccc3C(=O)N(C)[C@@H]2C1` the “% Inhibition” value was 92%. In the case of `Cc1ccc(S(=O)(=O)Nc2c(S(=O)(=O)c3ccc(C)cc3)c3nc4ccccc4nc3n2C[C@H]2CCCO2)cc1`, the “% Inhibition” value is reported as 52%. `Cc1ccc(N2C(=O)C[C@]3(CC3(c3ccccc3)c3ccccc3)C2=O)cc1` was tested, and the “% Inhibition” value was 66%. With `Cn1c(N)c(S(=O)(=O)N2CCN(c3ccccc3Cl)CC2)c(=O)n(C)c1=O` the “% Inhibition” value was 61%. With `CC(C)c1cc(=O)[nH]c(-n2nc(C3CC3)cc2NC(=O)COc2ccc3ccccc3c2)n1` the “% Inhibition” value was 70%. For `C#CCN1C(=O)N[C@@](CC)(C(C)C)C1=O`, the “% Inhibition” value was 10%. `COc1ccc(-c2cc(C(=O)N[C@H]3CCN(c4ccc(=O)n(C)n4)C3)c(C)n2C)cc1` was tested, and the “% Inhibition” value was 62%. In the case of `CC(C)C(=O)N1CC[C@H](CC(=O)NCc2ccncc2)C1`, the “% Inhibition” value is reported as 0%. In the case of `Cc1ccc(S(=O)(=O)N2CC[C@H](CC(=O)NCc3ccccc3)C2)c(C)c1`, the “% Inhibition” value is reported as -17%. In the case of `O=C(Nc1c(S(=O)(=O)c2ccccc2)c2nc3ccccc3nc2n1CCc1ccccc1)c1ccc(Cl)cc1`, the “% Inhibition” value is reported as 102%. For `COc1ccc(C2=NC3(CCN(Cc4ccccc4)CC3)N[C@H](c3cc(Cl)ccc3O)C2)cc1`, the “% Inhibition” value was 24%. For `Cc1cc(NC(=O)Cn2ncnc2-c2cccc(C#N)c2)n(C)n1`, the “% Inhibition” value was -1%. For `COC(=O)c1ccccc1NC(=O)NCCn1nnc2cc(S(=O)(=O)N(C)C)ccc21`, the “% Inhibition” value was 55%. `CC1=N[C@H](N2CCN(c3ccccc3)CC2)NC(O)=C1` was tested, and the “% Inhibition” value was -12%. `CC(=O)c1ccc(NC(=O)Cn2c(-c3ccccc3)nc(C)cc2=O)cc1` was tested, and the “% Inhibition” value was 4%. For `O=C(Cn1c(=O)n(-c2cc(F)cc(F)c2)c(=O)c2sccc21)NCc1ccc2c(c1)OCO2`, the “% Inhibition” value was -9%.
